# Compounds with a hit are over-represented: about 1.2% of the library has one in this group of screens.
# GLD-1 RNA inh – GLD-1-TGE RNA interaction inhibition (C. elegans); hit rate 0.44% among 320,000; purified GLD-1 + fluorescein TGE RNA, fluorescence polarization; AID 2280; inhibition, % at 5.96 µM; Q17339;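 active = percent inhibition above a per-plate cutoff, the plate mean of test compounds plus 3 SD, cut at about 30% in these data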
# BCLXL inh – blocks human Bcl-xL binding to Bim BH3 peptide | GST-Bcl-xL / FITC-Bim BH3 peptide fluorescence polarization | inhibition, % at 10.9 µM | AID 2129 | hit rate 0.7% among 320,000 | Q07817;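 active = inhibition above the mean of all tested compounds plus 3 SD, cutoff set per campaign, cut at about 30% in these data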;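 note: inhibitors lower millipolarization by displacing the labeled peptide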
# Target sequence (Q07817 whole entry, looked up): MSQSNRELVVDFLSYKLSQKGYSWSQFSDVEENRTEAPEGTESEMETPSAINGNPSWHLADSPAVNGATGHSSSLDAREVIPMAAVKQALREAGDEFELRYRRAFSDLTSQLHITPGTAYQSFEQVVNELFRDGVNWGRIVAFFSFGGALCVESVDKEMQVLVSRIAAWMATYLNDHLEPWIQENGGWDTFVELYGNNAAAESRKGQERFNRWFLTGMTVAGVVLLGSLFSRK
# LANA DNA inh – blocks KSHV LANA C-terminal domain binding to DNA; AID 504423; hit rate 0.078% among 340,000; inhibition, % at 9 µM; MBP-C-LANA/FAM-LBS DNA binding, fluorescence polarization;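 active = highest replicate inhibition at or above 60% at 9 µM, even if other replicates fall short; inactive = all replicates below 60% inhibition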
# MEX-5 binding – C. elegans MEX-5 TCR-2 RNA binding activity; activity score (negative = inhibition of binding), % at 10 µM; MEX-5/FITC-TCR2 RNA binding, fluorescence polarization; stronger effect = lower value; Q9XUB2; hit rate 0.38% among 300,000;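 active = inhibition past about -25% in most replicates, and total fluorescence under double the plate's negative control median, limit read from the data; inconclusive = replicates evenly split on the limit, or fluorescence at least double controls; inactive = too little inhibition in most replicates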
# Keap1-Nrf2 PPI – Keap1-Nrf2 (human) interaction inhibition; Q14145; Keap1 Kelch-Nrf2 peptide fluorescence polarization, 1536-well; inhibition, % at 9.4 µM; hit rate 0.15% among 340,000; in the data active = inhibition above about 12%; inconclusive = no clear call, values can overlap the other calls; inactive = below about 7.3%;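 note: human Keap1 Kelch domain with fluorescein labeled Nrf2 9mer peptide probe; higher means more block of Keap1 binding to Nrf2 peptide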
# eLon inh – inhibits E. coli Lon protease | inhibition, % at 7.94 µM | hit rate 0.42% among 360,000 | P0A9M0 | purified E. coli Lon protease, fluorescence polarization; in the data active = inhibition above about 13%, passing the limit was not always enough
# Numbers stand for hits; – = inactive; ? = inconclusive; · = no result given; + = active, no number.
SMILES,GLD-1 RNA inh,BCLXL inh,LANA DNA inh,MEX-5 binding,Keap1-Nrf2 PPI,eLon inh
CC1(OC(=O)CCc2ccccc2)C(=O)C=C2C=C3CCCN3C=C2C1=O (stereo not given),–,–,–,–,–,–
Cn1c(N)c(C(=O)NCc2ccccc2)sc1=S,–,34,–,–,–,–
O=C1c2ccccc2C(Nc2ccc3c(c2)OCO3)N1Cc1ccc2c(c1)OCO2 (stereo not given),–,–,–,–,–,–
COc1ccccc1N1C(=O)S/C(=C\c2cc(C)n(C)c2C)C1=O,–,–,–,?,–,–
Nc1ccc2nc(CN3CCOCC3)[nH]c2c1,–,–,–,-64,–,–
O=c1[nH]c2cc3c(cc2cc1CN(Cc1ccc2c(c1)OCO2)Cc1nnnn1CC1CCCO1)OCO3 (stereo not given),65.0,69.8,–,–,–,–
CSc1nc2sc3c(c2c(=O)[nH]1)CC(C)(C)OC3,–,–,–,–,–,–
O=C(CSc1nc(-c2ccccc2Cl)ns1)NCc1ccc2c(c1)OCO2,–,63,–,–,–,–
Cn1cc(/C=C(\C#N)C(=O)Nc2ccccc2O)c2ccccc21,–,–,–,–,–,–
c1cnc2ccc(C(c3nnnn3C3CCCC3)N3CCN4CCCC4C3)cc2c1 (stereo not given),–,–,–,·,–,–
CN(C)/C=C1\SC(=S)N(c2ccc(F)cc2)C1=O,–,–,–,–,–,–
CCn1c2ccc(OC)cc2c2nc3ccccc3nc21,–,–,·,?,·,·
Cc1ccc(/C=C2\Oc3c(ccc(O)c3CN3CCN(C)CC3)C2=O)cc1,–,46,–,?,–,–
NC(=O)c1ccc(NC(=O)COC(=O)CCN=C2NS(=O)(=O)c3ccccc32)cc1,–,–,–,·,–,–
Cc1ccc(NC(=O)c2ccc3c(c2)N(CC(=O)NC(C)C)C(=O)C(C)(C)O3)cc1,–,–,–,–,–,–
COc1ccc(C(=O)Oc2cccc3cccnc23)cc1[N+](=O)[O-],–,–,–,–,–,–
Cc1ccccc1OCCC(=O)NNC(=O)c1ccccc1F,–,·,–,·,–,–
O=C1NC(=O)C(c2ccccc2)N1 (stereo not given),·,·,–,·,–,–
COc1ccc(N2C(=O)[C@@H]3[C@H](C2=O)[C@H]2c4ccccc4C=CN2[C@@H]3C(C)=O)cc1,–,34.0,–,·,–,–
COc1ccc(Cl)cc1NC(=O)CN(C)C(=O)CCC(=O)c1cc(C)sc1C,–,–,–,–,–,–
CCOc1ccccc1CNC(=O)C1CCCN(c2nnc(C)c3c(C)n(-c4ccccc4)nc23)C1 (stereo not given),–,–,–,–,–,–
CC(=O)NC(c1ccc(F)c(F)c1)c1nc(-c2cc3ccccc3o2)cs1 (stereo not given),·,·,·,·,·,–
COc1cccc(-c2cc(C(=O)NCC3CCCO3)on2)c1 (stereo not given),–,–,–,–,–,–
CC(=O)c1ccc(NC(=O)c2ccc3nc(-c4ccco4)c(-c4ccco4)nc3c2)cc1,–,39.3,–,–,–,–
O=C(COC(=O)C1CC1)Nc1ncc(C(F)(F)F)cc1Cl,–,32,–,–,–,–
SMILES,GLD-1 RNA inh,BCLXL inh,LANA DNA inh,MEX-5 binding,Keap1-Nrf2 PPI,eLon inh
S=C(Nc1ccc2nc(-c3ccccn3)c(-c3ccccn3)nc2c1)N1CCCCCC1,–,34.9,–,–,–,–
NS(=O)(=O)c1ccc(-c2ccc(/C=C3\NC(=S)NC3=O)o2)cc1,–,–,–,-65,–,–
COc1ccc(NC(=O)/C(C#N)=C\c2ccc(Br)o2)cc1,–,–,–,–,–,–
CC1(C(=O)NNC(=O)c2ccc(=O)oc2)CC1Br (stereo not given),–,37,·,–,·,–
c1cc(CNCC2CCCO2)ccn1 (stereo not given),–,–,–,–,–,–
Cc1cc(C)cc(NC(=O)CCc2c(C)nn(-c3ccc(N4CCOCC4)nn3)c2C)c1,–,–,–,–,–,–
COc1ccc(C2C=C(c3cccs3)Nc3nc(CCCO)nn32)cc1 (stereo not given),143.9,175.8,·,·,·,·
CCc1ccc(/C=C2\Oc3c(ccc(O)c3CN3CCN(C)CC3)C2=O)cc1,–,42,–,·,–,–
Cc1nc(S/C(=C/c2ccc(-c3cccc(Cl)c3)o2)C(=O)O)n[nH]1,–,–,–,-35,–,–
CC(C)CN1CCCC(N2CCN(c3cccc(Cl)c3)CC2)C1 (stereo not given),–,–,–,–,–,–
O=C1CSC(=S)N1N1C(=O)c2cccc([N+](=O)[O-])c2C1=O,–,–,·,-28,·,·
CCCCOc1ccc2c(c1)C(=O)c1cc(O)ccc1-2,139,–,–,–,–,–
CC/C(=N/Nc1ccc(Cl)cc1)c1cnnc(SC)n1,–,–,–,·,–,–
Oc1ccc(/C=N/Nc2ccc(Cl)nn2)c(O)c1O,–,–,–,-48,–,–
CNc1ccc(/C=C(\C#N)c2ccccn2)cc1[N+](=O)[O-],–,36.7,–,–,–,–
Cc1c(Cl)cnc(NC(=O)COC(=O)c2ccc([N+](=O)[O-])s2)c1Cl,–,42,–,–,–,–
COc1ccc(-c2ccc(CCC(=O)O)n2CC(=O)Nc2ccccc2C)cc1,–,–,–,–,–,–
COc1ccccc1N1CCN(S(=O)(=O)c2c(C)[nH]c(=O)[nH]c2=O)CC1,–,–,–,·,–,–
COc1cccc(/C=N/NC(=O)c2ccncc2)c1OC(=O)c1ccc(Br)cc1,–,34,–,–,–,–
N#Cc1c2ccc(O)cc2n2ccccc12,–,45,–,–,–,–
Cc1ccc(Nc2ccc([N+](=O)[O-])ccc2=O)cc1,–,–,–,-28,–,–
C=CCOC(=O)C(C#N)c1nc2ccccc2nc1N1CCN(c2ccccc2OC)CC1 (stereo not given),–,–,–,–,–,–
CCOc1cc2c(cc1OCC)CN(C(=O)c1cccc(S(=O)(=O)N3CCCC3)c1)CC2,–,–,–,·,–,–
O=C(O)CSc1cc(NS(=O)(=O)c2ccc(Br)cc2)c2ccccc2c1O,–,–,–,-71.0,–,–
Cc1ccnc(NC(=O)c2ccc(S(=O)(=O)N3CCC(C)CC3)cc2)c1,–,–,–,–,–,–
COc1ccc(OC)c(NC(=O)C2(C)CCN2C(=O)C(C)(C)c2ccccc2)c1 (stereo not given),·,·,·,·,·,–
Cc1nc2ccc(S(=O)(=O)CCC(=O)NCCc3ccccc3)cc2s1,·,·,·,·,·,–
CCOC(=O)C1=C(c2ccccc2)N=c2s/c(=C\c3cc(OC)c(OC)c(OC)c3)c(=O)n2C1c1cccs1 (stereo not given),–,35,–,–,–,–

# Compound activity as filed in PubChem.
